Screening data from PubChem BioAssay.
In the library only some 2.2% were active in any assay of this set; here they are far more common.
LDHA inh – blocks human lactate dehydrogenase A; AID 1347041; hit rate 0.15% among 480,000; purified LDHA, NADH/diaphorase-resazurin fluorescence; stronger effect = lower value; activity change, % (values are at about 110 or 230 µM); in the data active = activity change below about -30%; inconclusive = mostly about -25% to -30%;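 also: plate controls were DMSO wells for no effect and wells without enzyme for full effect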
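Enzyme activity of human lactate dehydrogenase 5 (2 nM; 0.06 mM NADH, 0.2 mM pyruvate, 5 min, RT) is measured via a resazurin/diaphorase fluorescence readout of residual NADH.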
ATXN2 expr inh – reduces ATXN2 reporter expression in HEK-293 cells. HEK-293 ATXN2-luciferase reporter, luminescence, 24 h. Potency, µM (top dose mostly 57 µM), without a hit: at the top dose activity change, negative = inhibition, most hits filed as inhibitors. hit rate 0.72% among 360,000; also: potency is read from the fitted curve at half-maximal effect; % is scaled to controls: 0 for no effect and ±100 for the full control effect; nearly all actives have a fitted effect of over 55% in size
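ATXN2-luciferase reporter cells (luciferase flanked by upstream and downstream ATXN2 gene portions) were treated 24 h at 37 °C with compounds at up to 57 uM. SteadyGlo luminescence gave expression; GF-AFC fluorescence gave viability.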
TGFb SMAD3 inh – blocks TGF-b signaling; HepG2 CAGA-GFP TGF-b/SMAD3 reporter, GFP fluorescence, 18 h; TGF-beta stimulated, 500 pg/mL final; Potency, µM (doses to about 46.1 µM), for the others: top-dose activity, negative = inhibition, usual class: inhibitors; hit rate 1.2% among 410,000; AID 588855; also: potency is read from the fitted curve at half-maximal effect; % is scaled to controls: 0 for no effect and ±100 for the full control effect; nearly all actives have a fitted effect of over 65% in size
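First, reporter cells (HEPG2 CAGA-GFP) rested 2 h at 37 degrees C. Next, compounds were pinned in and TGF-beta added to 500 pg/mL final. After 18 h, GFP was imaged per cell and summed per well.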
ATXN viability – reduces viability in counter-screen for ATXN expression inhibitors; S2 cells (HEK-293 line with an ATXN2-luciferase reporter) viability, CellTiter-Fluor protease fluorescence, 24 h; Potency, µM (doses to about 56.7 µM), hits mostly cytotoxic; hit rate 0.49% among 400,000; also: potency is read from the fitted curve at half-maximal effect; nearly all actives have a fitted effect of over 40% in size
HepG2 tox-1 – kills HepG2 cells in TGF-b inhibitor counter-screen; HepG2 CAGA-GFP viability, ATP luminescence, 18 h; Potency, µM (doses to about 46.1 µM), for inactives: at the highest dose activity change, negative = cytotoxicity, usual class: cytotoxic; hit rate 0.76% among 410,000; AID 588856; also: potency is read from the fitted curve at half-maximal effect
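CellTiter-Glo luminescence gave cytotoxicity after 18 hours at 37 degrees C. The cells were HepG2 CAGA-GFP in 1% FBS DMEM, stimulated with 500 pg/mL TGF-beta after compound addition. %Activity was normalised to no-cell wells (complete cell-killing) and DMSO (no toxicity), and curves were fitted and classified.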
mIDH1 inhibitor – inhibitors of human mutant IDH1 R132H; IDH1-R132H enzyme, NADPH consumption, diaphorase/resazurin fluorescence; Potency, µM (series often up to 76.6 µM), for the others: at the highest dose activity change, negative = inhibition, actives largely listed as inhibitors; hit rate 0.093% among 390,000; AID 602179; also: potency is read from the fitted curve at half-maximal effect; % is scaled to controls: 0 for no effect and ±100 for the full control effect; nearly all actives have a fitted effect of over 65% in size
Target sequence (O75874 whole entry R132H, stated change not applied): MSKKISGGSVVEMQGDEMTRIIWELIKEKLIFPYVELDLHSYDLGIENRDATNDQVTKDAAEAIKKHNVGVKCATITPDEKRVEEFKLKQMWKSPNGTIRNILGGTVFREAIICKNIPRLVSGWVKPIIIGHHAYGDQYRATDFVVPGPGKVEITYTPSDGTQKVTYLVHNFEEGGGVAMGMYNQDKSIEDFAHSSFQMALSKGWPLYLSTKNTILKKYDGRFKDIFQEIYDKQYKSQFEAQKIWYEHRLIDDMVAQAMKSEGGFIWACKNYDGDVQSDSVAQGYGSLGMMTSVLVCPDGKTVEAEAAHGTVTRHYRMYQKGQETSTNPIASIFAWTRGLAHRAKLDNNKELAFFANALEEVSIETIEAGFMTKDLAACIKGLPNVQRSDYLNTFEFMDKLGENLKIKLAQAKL
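IDH1-R132H (0.5 ug/mL) preincubated 30 min with compound, then NADPH (0.016 mM) and alpha-KG (2 mM) added; 80 min at RT, pH 7.5. Remaining NADPH coupled via diaphorase/resazurin to fluorescence (540/590 nm); concentration-response curves normalized to no-enzyme control.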
TGFb CAGA inh – TGF-b pathway inhibition, cherry-pick retest. AID 720534. hit rate 63% among 1,600. HepG2 CAGA-GFP TGF-b reporter, GFP fluorescence, 18 h; cells stimulated with TGF-beta, 500 pg/mL. Potency, µM (highest dose often 46.1 µM), without a hit: top-dose activity, negative = inhibition, most hits filed as inhibitors. shares compounds with TGFb SMAD3 inh; also: potency is read from the fitted curve at half-maximal effect; % is scaled to controls: 0 for no effect and ±100 for the full control effect; nearly all actives have a fitted effect of over 65% in size
HepG2 tox-2 – counter-screen for TGF-b inhibitors: cytotoxicity in HepG2 cells | shares compounds with TGFb SMAD3 inh | HepG2 CAGA-GFP viability, ATP luminescence, 18 h; cells stimulated with TGF-beta, 500 pg/mL | Potency, µM (series often up to 46.1 µM), for the others: at the highest dose activity, negative = cytotoxicity, actives largely listed as inhibitors | hit rate 27% among 1,600; also: potency is read from the fitted curve at half-maximal effect; % is scaled to controls: 0 for no effect and ±100 for the full control effect; nearly all actives have a fitted effect of over 70% in size
TGFb CCL64 inh – TGF-b inhibition, CCL64 orthogonal assay; shares compounds with TGFb SMAD3 inh; CCL64 CAGA-GFP reporter, TGF-b stimulated, GFP fluorescence, 18 h; Potency, µM (top dose mostly 46.1 µM), without a hit: top-dose activity, negative = inhibition, hits mostly inhibitors; hit rate 41% among 1,600; AID 720536; also: potency is read from the fitted curve at half-maximal effect; nearly all actives have a fitted effect of over 65% in size
COP TGFb inh – validation of TGF-b inhibitors in HepG2 COP promoter reporter. shares compounds with TGFb SMAD3 inh. HepG2 COP-GFP TGF-b reporter, GFP fluorescence, 18 h; cells stimulated by added recombinant TGF-beta. hit rate 3% among 1,600. Potency, µM (titrated, usually from 46.1 µM), for inactives: at the highest dose activity, negative = inhibition, actives largely listed as inhibitors; also: potency is read from the fitted curve at half-maximal effect; nearly all actives have a fitted effect of over 70% in size
Active calls of the source: *; i = inactive; ? = inconclusive; / = no result given. Unless noted, calls follow the shape of the dose curve; as a rule, active = well fitted curve in the direction sought with a large enough effect; inconclusive = small, poorly fitted or top-dose-only effect, or another doubt; inactive = no such curve, though single readings can be large; an effect the other way counts as inactive or inconclusive.

SMILES	LDHA inh	ATXN2 expr inh	TGFb SMAD3 inh	ATXN viability	HepG2 tox-1	mIDH1 inhibitor	TGFb CAGA inh	HepG2 tox-2	TGFb CCL64 inh	COP TGFb inh
O=C(Nc1ccccc1N1CCN(C(=O)c2ccc(Cl)cc2)CC1)c1ccc([N+](=O)[O-])o1	-1	?	?	?	-14%	-1%	/	/	/	/
COc1cccc2c1C(CCCC(=O)O)CCC2 (configuration not stated)	-10	-10%	-8%	i	-12%	-1%	/	/	/	/
Oc1ccccc1-c1nc(NCc2cccnc2)c2ccccc2n1	-6	?	20µM*	i	-21%	0%	?	?	?	17%
COc1ccc2cc(C3=CC(=O)CCC3)ccc2c1	-7	41%	11%	i	-26%	26%	/	/	/	/
C#CCNC(=O)C1=C[C@H](C(C)(C)C)C[C@H](OCc2ccc(CO)cc2)O1	-3	12%	-6%	i	-4%	-3%	/	/	/	/
CCOc1ccc(NC(=O)NCc2cccn2Cc2ccccc2)cc1	-6	-4%	-27%	i	-27%	28%	/	/	/	/
COc1ccc(CNc2cccc3[nH]c(C(F)(F)F)nc23)cc1OC	11	/	5.6µM*	/	-31%	0%	?	-4%	-21%	-9%
Cc1cc(C)cc(NC(=O)Cn2c(=O)oc3cc(S(=O)(=O)N4CCC(C)CC4)ccc32)c1	-2	?	7.9µM*	i	7.9µM*	8%	?	-22%	?	8%
OCC1OC(n2ccc3c2ncn2ncnc32)C(O)C1O (configuration not stated)	-2	/	5µM*	i	-64%	-11%	1.8µM*	0.52µM*	5%	24%
CC(=O)N1c2ccc(C)cc2C(c2ccccc2)CC1C (configuration not stated)	0	75%	-29%	i	-19%	-7%	/	/	/	/
CCC(=O)c1ccc(OCC(=O)N(CC)CC(=O)Nc2ccccc2OC)cc1	-6	0%	-29%	i	7%	6%	/	/	/	/
Cc1ccc(CNC(=O)Nc2cn(CC(C)C)c(=O)c3ccccc23)cc1	8	-3%	5%	i	-1%	?	/	/	/	/
COc1ccc(S(=O)(=O)NCCC(=O)OCC(=O)NC2CC2)cc1	-6	6%	8%	i	11%	6%	/	/	/	/
CN(C)S(=O)(=O)c1ccc(Cl)c(NC(=O)CN2CCC(Cc3ccccc3)CC2)c1	-3	-15%	?	i	-1%	2%	13µM*	?	?	17%
O=C(COC(=O)c1c2c(nc3ccccc13)/C(=C\c1cccs1)CCC2)Nc1ccccc1	-2	-23%	11µM*	i	-4%	2%	?	?	?	39%
O=C(NCCN1CCCC1)c1ccc2c(c1)N(Cc1ccc(F)cc1)C(=O)c1ccccc1S2=O (configuration not stated)	-13	-17%	-13%	i	-6%	-5%	/	/	/	/
COc1ccccc1C(=O)N(Cc1ccccc1)c1ccc(C)cc1	-1	-12%	2%	i	-18%	4%	/	/	/	/
COc1cc(O)c(C(CC(=O)N2CCCC2)c2cc(OC)c(OC)c(OC)c2)c(OC)c1 (configuration not stated)	0	9%	31%	i	19%	-3%	5%	1%	-13%	-7%
C/C(=N\NC(=O)c1cccs1)c1ccccn1	4	/	/	/	/	/	/	/	/	/
COc1cccc(C(=O)/C(C#N)=C\c2ccc(F)c(Br)c2)c1	2	/	/	/	/	/	/	/	/	/
CCCCn1c(NC(=O)c2ccco2)c(S(=O)(=O)c2ccc(C)cc2)c2nc3ccccc3nc21	4	2%	?	/	-6%	-3%	3%	-20%	16µM*	32%
COc1ccc(C=C(C(C)=O)C(=O)c2ccccc2)cc1	5	-19%	-9%	i	-23%	/	/	/	/	/
CC1(C)Cc2ccccc2C2=NNC(=O)C2=N1	57	?	3.2µM*	?	-89%	25%	4.6µM*	7.3µM*	?	12µM*
CC(=O)c1ccc(NC(=O)COC(=O)c2c3c(nc4ccccc24)/C(=C\c2cccs2)CCC3)cc1	-6	?	1.8µM*	i	-37%	5%	6.5µM*	?	1.5µM*	27%
CC1=C(C(=O)N(C(C)C)C(C)C)CC(CC(=O)NCc2cccc3ccccc23)C(=O)N1Cc1ccc(C(C)(C)C)cc1 (configuration not stated)	2	?	7.9µM*	?	-8%	/	16µM*	?	?	30%
SMILES	LDHA inh	ATXN2 expr inh	TGFb SMAD3 inh	ATXN viability	HepG2 tox-1	mIDH1 inhibitor	TGFb CAGA inh	HepG2 tox-2	TGFb CCL64 inh	COP TGFb inh
CCN(CCCNC(=O)c1cc2cc3ccc(OC)cc3nc2s1)c1ccccc1	-3	/	0%	/	-20%	-4%	/	/	/	/
CCCCn1c(N)c(N(CC(C)C)C(=O)CCNC(=O)c2ccc(Cl)cc2)c(=O)[nH]c1=O	-6	4%	0%	i	-1%	4%	/	/	/	/
CCc1ccc(S(=O)(=O)c2cn(C)c3cc(N4CCCCC4C)c(F)cc3c2=O)cc1 (configuration not stated)	-7	/	15%	/	-5%	-9%	/	/	/	/
CC1(C(=O)Nc2ccc3c(c2)OCO3)CCN1Cc1cccc2c1OCO2 (configuration not stated)	5	-24%	-8%	?	4%	/	/	/	/	/
CCOC(=O)C1CCCN(c2c(C(=O)c3ccccc3)cnc3ccc(OC)cc23)C1 (configuration not stated)	1	-11%	-23%	i	-24%	-16%	/	/	/	/
Cc1cc(C(=O)N2CCN(C/C=C/c3ccccc3)CC2)cs1	6	5%	16µM*	i	-8%	3%	?	-17%	9%	-22%
